# CYP2C19 act: human CYP2C19 activators, primary screen, biochemical, luminescence. activation factor at 5 µM. AID 1025, 2008. Cytochrome P450 2C19 (Homo sapiens), P33261. 96,000 tested, under 10 active. recombinant CYP2C19, luciferin-H EGE luminescence; active compounds read high; 0 = fully inhibited enzyme, 1 = untreated enzyme;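 active means activation factor of at least 2 at 5 µM in the primary screen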;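 further: 0 = wells with 2.5 mM tranylcypromine and 1 = vehicle-only wells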
# Target sequence (P33261 whole entry, looked up): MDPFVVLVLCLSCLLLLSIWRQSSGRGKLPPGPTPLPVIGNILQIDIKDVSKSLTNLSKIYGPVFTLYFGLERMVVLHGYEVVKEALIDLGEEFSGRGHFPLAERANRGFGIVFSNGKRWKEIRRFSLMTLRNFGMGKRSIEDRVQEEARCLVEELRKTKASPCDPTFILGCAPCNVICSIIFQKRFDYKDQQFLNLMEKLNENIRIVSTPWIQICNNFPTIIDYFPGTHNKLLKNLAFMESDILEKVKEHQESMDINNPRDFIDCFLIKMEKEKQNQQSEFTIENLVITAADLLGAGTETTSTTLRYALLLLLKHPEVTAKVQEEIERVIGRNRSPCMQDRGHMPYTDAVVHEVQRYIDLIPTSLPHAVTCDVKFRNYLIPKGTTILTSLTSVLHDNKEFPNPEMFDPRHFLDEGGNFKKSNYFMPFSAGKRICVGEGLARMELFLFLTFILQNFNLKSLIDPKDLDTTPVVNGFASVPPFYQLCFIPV
# CYP2C9 inhib: blockers of cytochrome P450 2C9 activity – biochemical, luminescence, ADME assay, primary screen; inhibition, % at 5 µM; AID 777, 2007; hit rate 20% among 96,000; CYP2C9 Supersomes, luciferin-H conversion;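 active means blocking of liver enzyme CYP2C9 beyond about 50% at 5 µM, limit read from the data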
# CYP2C19 inh: blockers of cytochrome P450 2C19 activity – biochemical, luminescence, ADME assay, primary screen; P33261; CYP2C19 Supersomes, luciferin-H EGE luminescence, 30 min; inhibition, % at 5 µM; hit rate 21% among 96,000; AID 778, 2007;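 active means CYP2C19 inhibition above a set limit at 5 µM in the primary screen, cut at about 50% in these data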;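 further: plate controls were negative control wells for no effect and 2.5 mM tranylcypromine positive control for full effect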
# Cav32 inh: Cav3.2 calcium influx blockers – cell-based, Fluo-4 calcium fluorescence, FDSS, MLSMR library, primary screen; Voltage-dependent T-type calcium channel subunit alpha-1H (Homo sapiens), O95180; Cav3.2-expressing cells; active compounds read low; B-score at 10 µM; hit rate 4% among 100,000; AID 449739, 2010;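 active means single-dose well whose peak fluorescence ratio is a statistical outlier from its plate by either plate-standardised score or position-corrected B-score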
# CYP2C9 activ: human CYP2C9 activators, primary screen, biochemical, luminescence; recombinant CYP2C9, luciferin-H conversion; active compounds read high; factor 1 = untreated enzyme, 0 = blocked; activation factor at 5 µM; AID 1024, 2008; Cytochrome P450 2C9 (Homo sapiens), P11712; hit rate 1.4% among 96,000;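 active means activation factor of 2 or more for CYP2C9 at a 5 µM dose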;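 further: 0 = sulfaphenazole-blocked wells and 1 = vehicle-only wells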
# Active calls of the source: *; . = no result given. The list is not random: actives were taken first. Their share in the collection is about 27%.
SMILES,CYP2C19 act,CYP2C9 inhib,CYP2C19 inh,Cav32 inh,CYP2C9 activ
COc1cc(C)c(Cl)c(C)c1S(=O)(=O)NCc1ccc2c(c1)OCO2,0.8,-36,25,-1.6,1.4
CCOC(=O)N1CCC(NC(=O)C2CCCN(S(C)(=O)=O)C2)CC1 (centres undefined),1,0,-3,-2,1
CCOC(=O)CC1C(=O)NC2CCCCC2N1C(=O)Nc1ccc(Cl)cc1 (centres undefined),0.7,31,31,-0.19,0.7
O=C1c2ccccc2NC(c2ccc(O)cc2)N1Cc1ccco1 (centres undefined),0.8,60*,20,-0.26,0.4
CCOC(=O)c1ccc(OCc2nc(-c3cccs3)no2)cc1,0.8,67*,22,1.9,0.3
Cc1ccc(-c2noc(CNc3ccccc3)n2)cc1,.,.,.,0.34,.
O=C(NC1CCN(Cc2ccccc2)CC1)c1cc(-c2ccccn2)nc2ccccc12,1,16,-2,-0.04,0.8
Cc1cc(N2CCN(c3ccccc3F)CC2)nc2cc(O)ccc12,0.4,-104,57*,-1.5,2*
CC(C)c1ccc(C(=O)CC2(O)C(=O)N(CN3CCOCC3)c3ccccc32)cc1 (centres undefined),0.2,18,78*,-5.8*,0.8
O[C@H]1COC2C1OC[C@@H]2O (some centres undefined),.,.,.,-1.7,.
CCN(CC)c1ccc(-n2c(C)c(C(C)=O)c(C(C)=O)c2C)cc1,0.3,80*,67*,.,0.2
COc1ccc(C2Nc3ccccc3C(=O)N2Cc2ccco2)cc1COc1ccccc1F (centres undefined),0.1,99*,90*,-5.2*,0
Cc1c(C(=O)NCCN2CCOCC2)oc2ccc(S(=O)(=O)N3CCCCCC3)cc12,0.9,27,10,1.2,0.7
O=C(COC(=O)c1cccs1)Nc1ccccc1,0.4,14,57*,-0.027,0.9
COc1ccccc1N1CCN(CC(=O)Nc2ccc(Cl)c(C(F)(F)F)c2)CC1,.,.,.,-4.2*,.
NC(=O)COC(=O)c1ccc(S(=O)(=O)N2CCCCCC2)cc1,0.8,27,23,0.043,0.7
O=C(c1cnc2n(c1=O)CCS2)N1CCN(c2ccc(Cl)c(Cl)c2)CC1,0.8,8,17,0.69,0.9
c1ccc(N2CCN(c3ccc4nncn4n3)CC2)nc1,0.1,79*,89*,-0.041,0.2
Cc1nc2nc(-c3ccccc3)cc(=O)n2[nH]1,0.6,20,39,-0.52,0.8
COCCN(Cc1cc2cc(C)ccc2nc1Cl)C(=O)Nc1ccccc1C,1,12,-2,-0.64,0.9
COc1ccc(CCN(Cc2nc(-c3ccccc3)no2)Cc2nc(-c3ccccc3)no2)cc1OC,0.5,86*,54*,-1.9,0.1
COc1cccc(N(C(=O)c2ccco2)c2nc(-c3sc(NC(=O)c4ccco4)nc3C)cs2)c1,0.6,55*,41,0.64,0.5
COc1ccc(C2C(C#N)=C(N)Oc3n[nH]c(C)c32)cc1Cn1nc(C)c([N+](=O)[O-])c1C (centres undefined),0.4,54*,56*,1.3,0.5
Cc1cc2c3c(c1C)C1(C(=O)N3C(C)(C)CC2C)C(C#N)=C(N)OC2=C1C(=O)CC(C)(C)C2 (centres undefined),0.8,34,24,-0.17,0.7
CCc1cc(=O)oc2cc(OCC(N)=O)c(Cl)cc12,1,-6,-4,-3.8,1.1
CCOC(=O)c1ccc(S(=O)(=O)N2CCN(CC(=O)NC(=O)NC3CCCCC3)CC2)cc1,0.8,60*,16,-3.1,0.4
CCOC(=O)c1cnc(SCC(=O)Nc2ccc(N3CCOCC3)c(Cl)c2)nc1N,0.9,81*,12,-0.03,0.2
CC(C)N(Cc1nc(-c2ccc(Cl)cc2)no1)C(=O)CCC1CCCC1,0.7,33,30,-1,0.7
COc1ccc(-c2nn(-c3ccccc3)cc2C2CC(c3cccs3)=NN2C(=O)CCCC(=O)O)cc1 (centres undefined),1.1,8,-6,.,0.9
COc1ccc(S(=O)(=O)N2CCC(C(=O)NC3CC3)CC2)cc1Cl,0.2,-34,78*,0.24,1.3

# Screening data: PubChem, several laboratories
